Results published in PubChem BioAssay (EPA / NIEHS).
Where “and” joins values, the source holds several entries; their conditions need not be identical. Identical values can stand only once. Results filed as inconclusive are left out. Calls of active or inactive are those of the source. How the source made its calls: active means hit-call score of the fitted dose curve at least 0.9, where 1 is the maximum; inconclusive means response in the unintended direction; inactive means score below 0.9.

Test: ATG_XTT_Cytotoxicity: Cytotoxicity Assessment in the Attagene TRANS-FACTORIAL HepG2 Assay (AID 2283584);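 on AC50: cells exposed to compound for 24 h before reading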
Method: ATG_XTT_Cytotoxicity is a cell-based, single-readout assay that uses HepG2, a human liver cell line, with measurements taken at 24 hours after chemical dosing in a 24-well plate.ATG_XTT_Cytotoxicity is one of one assay component(s) measured or calculated from the ATG_XTT_Cytotoxicity assay. It is designed to make measurements of cell number, a form of viability reporter, as detected with […] signals by XTT cytotoxicity assay technology.Data from the assay component ATG_XTT_Cytotoxicity was analyzed into 1 assay endpoint. This assay endpoint, ATG_XTT_Cytotoxicity, was analyzed in the positive analysis fitting direction relative to DMSO as the negative control and baseline of activity. Using a type of viability reporter, loss-of-signal activity can be used to understand changes in the viability. Furthermore, this assay endpoint can be referred to as a primary readout, because the performed assay has only produced 1 assay endpoint. To generalize the intended target to other relatable targets, this assay endpoint is annotated to the cell cycle intended target family, where the subfamily is cytotoxicity.
Human liver HepG2 cells are transiently transfected with multiple reporter transcription units (MRTUs) in 6-well plates using FuGene 6 reagent (Roche; 3 ml FuGene/1 mg DNA). The MRTU constructs are regulated by a cis-regulating element (promoter). […] A major difference between the CIS and TRANS system is that in CIS activities of endogenous TFs are measured, whereas the TRANS assay evaluates changes in activities of exogenous, chimeric NR-Gal4 proteins. […] At the end of 24 hour incubation, total RNA was isolated using TriZol reagent (Invitrogen). The isolated RNA is then reverse-transcribed using oligo(dT) primer and Mo-MLV reverse transcriptase (Invitrogen) with DNAse I (Ambion) treatment for 30 min. The one-tenth of the produced cDNA was amplified by PCR using Taq DNA polymerase (Invitrogen) and two reporter sequence-specific primers. The PCR products were fluorescently labeled by primer extension with 6-arboxyfluorescein (6-FAM) 5'-labeled reporter sequence-specific primer (2 min at 95 C, 20 s at 68 C and 10 min at 72 C) and these products were digested with 5U of HpaI (New England Biolabs) for 2h at 37 C. The fragments were purified using Qiaquick PCR columns (Qiagen), analyzed on an ABI 3130xL genetic analyzer (Applied Biosystems) with peak positions identified by using a set of X-rhodamine (ROX)-labeled MapMarker1000 molecular weight standards (BioVentures). The raw capillary electrophoresis data was processed using Attagraph software (Attagene).

Row | Compound | outcome | AC50
1 | O=C1OC2(c3ccccc31)c1cc(I)c(O)c(I)c1Oc1c2cc(I)c(O)c1I | inactive | 
2 | COC(=O)CC(C(C)=O)C(=O)OC (stereo not given) | inactive | 
3 | Clc1ccc2c(Cl)ccnc2c1 | inactive | 
4 | Cc1cc(Cc2cc(C)cc(C(C)(C)C)c2O)c(O)c(C(C)(C)C)c1 |  | 74.7 µM (active)
5 | CCO[Si](CCC1CCC2OC2C1)(OCC)OCC (stereo not given) | inactive | 
6 | CCC(=O)O | inactive | 
7 | CCCC=O | inactive | 
8 | O=c1cc(-c2ccccc2)oc2ccc3ccccc3c12 | inactive | 
9 | C/C=C/C(=O)C1=C(C)CCCC1(C)C | inactive | 
10 | CCCCCCCCCC=CCC1CC(=O)OC1=O (stereo not given) | inactive | 
11 | NCc1cccc(CN)c1 | inactive | 
12 | O=C1OC(=O)c2cc(-c3ccc4c(c3)C(=O)OC4=O)ccc21 | inactive | 
13 | CC(C)[C@@H]1CC[C@@H](C)C[C@H]1O | inactive | 
14 | OCC1CCC(CO)CC1 (stereo not given) | inactive | 
15 | C=COC(=O)C(C)(C)CCCCCC | inactive | 
16 | CCOC(OCC)C(=O)c1ccccc1 | inactive | 
17 | CCN(CCC#N)c1ccccc1 | inactive | 
18 | Cc1ccc(S(=O)(=O)O)cc1 | inactive | 
19 | CN(C)c1ccc(C(=C2C=CC(=[N+](C)C)C=C2)c2ccccc2)cc1 |  | 10.1 µM (active) and 7.71 µM (active)
20 | CC1CCC(C(=O)O)CC1 (stereo not given) | inactive | 

Row | Compound | outcome | AC50
21 | Oc1cc2ccccc2cc1O | inactive | 
22 | CCCCCCCCC1CCC(=O)O1 (stereo not given) | inactive | 
23 | CC(C)(C)c1ccc(O)c(O)c1 | inactive | 
24 | CCCCCCCCCCCCCC[n+]1ccccc1 |  | 28.3 µM (active)
25 | CCCCCCCCCCCC[N+](C)(C)Cc1ccccc1 |  | 24.2 µM (active) and 31.9 µM (active)
26 | CCCCCCc1ccc(N)cc1 | inactive | 
27 | Oc1c(Cl)ccc(Cl)c1Cl | inactive | 
28 | CC[N+](CC)(CC)Cc1ccccc1 | inactive | 
29 | CC(=O)Nc1ccc(S(N)(=O)=O)cc1 | inactive | 
30 | COC(O)c1ccccc1 (stereo not given) | inactive | 
31 | CC(=O)Nc1ccc(O)cc1 | inactive | 
32 | O=S(=O)(O)c1ccc2cc(O)ccc2c1 | inactive | 
33 | CCCCCCOC(=O)c1ccc(O)cc1 |  | 149 µM (active)
34 | Clc1ccc(Nc2nnc(Cc3ccncc3)c3ccccc23)cc1 | inactive | 
35 | C=CC(=O)OCCN(CC)CC | inactive | 
36 | c1ccc(CNc2ncnc3c2ncn3C2CCCCO2)cc1 (stereo not given) | inactive | 
37 | OCCN1CN(CCO)CN(CCO)C1 | inactive | 
38 | CC(C)(C)C1CCCCC1O (stereo not given) | inactive | 
39 | CCCCC(CC)C(=O)O (stereo not given) | inactive | 
40 | CCN(CC)CC | inactive | 
